The source made the active and inactive calls. Unless noted, how the calls were made is not given here.
How the values were obtained:
[1] = system: Wnt5a (protein binding on small-molecule microarray); assay: small molecules binding Wnt5a protein – biophysical, small-molecule microarray, 635/667 nm fluorescence, primary screen (AID 1142); conditions: 635 nm fluorescence, higher = more signal;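 further: fluorescence read at 667 nm with signal to noise per printed feature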
[2] = ATP-based viability of Huh7 replicon cells – cell-based, CellTiter-Glo luminescence, basal, 48 h, cytotoxicity control for HCV replication inhibitor project, primary screen (AID 1143); conditions: higher = more signal, called active from +8 up or from −8 down;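 further: Huh7 hepatoma cells carrying a hepatitis C replication reporter with no stimulus; test concentration not given here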
[3] = Pseudomonas biofilm growth suppression – PAO1 strain, BacTiter-Glo luminescence, LB-PBS, primary screen (AID 1144); conditions: P. aeruginosa PAO1 biofilm, 12 h, higher = more signal
[4] = basal CRE-LacZ reporter activity in PC12 – cell-based, unstimulated, primary screen (AID 1145); conditions: no forskolin, luminescence, 4.5 h, higher = more signal, called active from +8 up or from −8 down
[5] = forskolin-driven CRE-LacZ activity in PC12 – cell-based, CRE-LacZ reporter, forskolin-stimulated, primary screen (AID 1146); conditions: luminescence, 4.5 h, higher = more signal, called active from +8 up or from −8 down;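 further: PC12 cells with 6xCRE LacZ reporter stimulated by forskolin 10 µM; beta-galactosidase reporter signal reflecting CREB driven transcription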
[6] = molecular target: Streptavidin (Streptomyces avidinii) (UniProt P22629); assay: compounds binding control protein streptavidin – biophysical, small-molecule microarray, 635/667 nm fluorescence, artefact control for SMM compound annotation, primary screen (AID 1147); conditions: higher = more signal;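 further: signal reflects streptavidin binding to arrayed compounds as a control protein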
Sequence of Streptavidin (Streptomyces avidinii) (P22629 whole entry, looked up): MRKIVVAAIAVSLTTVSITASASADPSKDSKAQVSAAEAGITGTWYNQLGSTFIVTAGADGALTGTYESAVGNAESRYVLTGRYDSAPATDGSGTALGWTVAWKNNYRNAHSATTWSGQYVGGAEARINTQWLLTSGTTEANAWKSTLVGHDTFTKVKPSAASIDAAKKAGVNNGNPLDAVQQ

[7] = probe aInhba binding on compound microarray – biochemical, small-molecule microarray, 635/667 nm fluorescence, primary screen (AID 1148); conditions: higher = more signal;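 further: score merges 667nm spot fluorescence with signal-to-noise for antibody binding to printed compounds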
[8] = molecular target: Torsin-1A (Homo sapiens) (UniProt O14656); assay: TOR1A wild-type binding on microarray – cell lysate, small-molecule microarray, lysate, 635/667 nm, primary screen (AID 1149); conditions: COS7 hTOR1A-WT lysate, 635 nm fluorescence, higher = more signal
Sequence of Torsin-1A (Homo sapiens) (O14656 whole entry, looked up): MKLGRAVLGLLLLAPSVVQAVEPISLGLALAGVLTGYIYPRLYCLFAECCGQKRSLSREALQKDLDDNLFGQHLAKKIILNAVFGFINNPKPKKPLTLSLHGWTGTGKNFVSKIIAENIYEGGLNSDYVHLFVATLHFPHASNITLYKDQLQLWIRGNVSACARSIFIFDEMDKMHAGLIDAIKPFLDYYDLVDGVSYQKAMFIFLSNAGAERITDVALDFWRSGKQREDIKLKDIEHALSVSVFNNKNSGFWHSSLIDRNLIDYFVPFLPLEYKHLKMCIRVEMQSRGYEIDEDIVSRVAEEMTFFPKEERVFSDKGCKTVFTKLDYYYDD

[9] = molecular target: Torsin-1A (Homo sapiens) (UniProt O14656); assay: torsin A mutant lysate binding on microarrays – cell lysate, small-molecule microarray, COS7 lysate, 635/667 nm fluorescence, primary screen (AID 1150); conditions: COS7 hTOR1A mutant lysate, 635 nm fluorescence, higher = more signal;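 further: score pools 667 nm emission and signal to noise measuring lysate protein binding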
[10] = system: Sonic hedgehog protein (Shh); assay: Sonic hedgehog microarray binding compounds – biochemical, small-molecule microarray, 635/667 nm fluorescence, primary screen (AID 1151); conditions: 635 nm fluorescence, higher = more signal;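 further: Shh protein binding to compounds spotted on small-molecule microarray slides; score combines spot fluorescence intensity with signal-to-noise across triplicate slides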

SMILES	composite z-score [1]	z-score [2]	z-score [3]	z-score [4]	z-score [5]	composite z-score [6]	composite z-score [7]	composite z-score [8]	composite z-score [9]	composite z-score [10]
CCCCCN1CC=CC23O[C@@H]4/C=C\CCCOC(=O)C4[C@H]2C(=O)N(C(C)CO)[C@@H]3C1=O (stereo not given in full)	-0.917	0.194 (inactive)	-1.24 (inactive)	-1.43 (inactive)	-1.24 (inactive)	-0.783	-0.128	-3.18	-2.48	0.0074
COC(=O)[C@@H]1N=C(c2ccc(OCCCO)cc2)O[C@@H]1C	0.186	0.0511 (inactive)	-0.123 (inactive)	-0.31 (inactive)	0.421 (inactive)	-0.69	0.0225	0.0429	-0.425	0.369
CCOC(=O)C[C@H]1[C@H](OC(=O)c2ccc(C(=O)c3ccccc3)cc2)[C@@H](NC(=O)C2CCCCC2)c2cc(OCCCO)ccc2N1C(=O)c1ccc2ccccc2n1	0.233	0.233 (inactive)	-1.09 (inactive)	-0.215 (inactive)	-0.825 (inactive)	0.731	-0.0933	0.772	0.298	0.93
Cc1ccc(C(C)CC(O)C2C=CC3C(=O)N(c4ccccc4)C(=O)C3N2Nc2ccccc2)o1 (stereo not given)	0.158	-2.95 (inactive)	-0.443 (inactive)	0.636 (inactive)	0.367 (inactive)	1.19	0.0792	0.145	1.11	-0.125
CC(C)C(O)C1C=CC2C(=O)N(c3ccccc3)C(=O)C2N1Nc1ccccc1 (stereo not given)	0.271	-3.03 (inactive)	-1.35 (inactive)	0.819 (inactive)	0.418 (inactive)	0.874	0.0756	0.64	0.923	1.04
CCCC=C(CCC)[C@@H](NS(=O)(=O)c1ccc(C(F)(F)F)cc1)c1ccccc1	0.001	-1.09 (inactive)	-0.869 (inactive)	-0.565 (inactive)	1.32 (inactive)	0.578	0.156	-0.0214	-0.0562	0.108
CCOC(=O)C[C@H]1[C@H](OC(=O)Cc2ccc3c(c2)OCO3)[C@@H](NC(=O)C2CCCCC2)c2cc(OCCCO)ccc2N1C(=O)c1ccccc1	-0.0729	-0.0136 (inactive)	-1.38 (inactive)	2.82 (inactive)	-1.27 (inactive)	0.584	-0.0313	-0.0429	0.0914	0.0725
[N-]=[N+]=Nc1ccccc1C[C@]1(C(=O)O)COC(c2ccc(OCCCO)cc2)=N1	-0.0485	0.0518 (inactive)	-0.812 (inactive)	1.18 (inactive)	-0.313 (inactive)	-0.213	-0.0405	-2.54	-1.52	-1.14
COc1cc2c(cc1O)C(c1ccc(CN3CCCC3)cc1)N(Cc1cc3c(cc1Br)OCO3)CC2 (stereo not given)	-0.116	-3.59 (inactive)	-0.587 (inactive)	0.389 (inactive)	-0.0519 (inactive)	0.881	-0.128	-0.231	0.513	-1.01
CC(c1ccccc1)C(O)C1C=CC2C(=O)N(C)C(=O)C2N1Nc1ccccc1 (stereo not given)	0.462	0.481 (inactive)	-0.0225 (inactive)	0.0535 (inactive)	-0.0744 (inactive)	1.62	0.562	0.112	0.299	-0.353
C=CC[C@@H](OC(=O)Nc1ccc(OC)cc1)c1ccc(O)c(F)c1	-0.115	-4.67 (inactive)	-0.933 (inactive)	2.26 (inactive)	10.1 (active)	-0.716	-0.106	-0.0579	0.327	0.174
COC(=O)c1c(CC[C@@H](CO)NC(=O)N2CCC[C@H]2Cn2cc(C3(O)CCCCC3)nn2)oc(C(C)=O)c1C(=O)OC	-0.0505	-0.257 (inactive)	-0.156 (inactive)	0.498 (inactive)	0.306 (inactive)	0.429	-0.0448	0.666	0.895	1.44
CCCCC(CC)C(O)C1C=CC2C(=O)N(c3ccccc3)C(=O)C2N1Nc1ccc(C#N)cc1 (stereo not given)	0.648	0.308 (inactive)	-1.55 (inactive)	0.819 (inactive)	0.176 (inactive)	1.18	0.722	-0.064	0.68	-0.387
CCCCCN1CC=CC23O[C@@H]4/C=C\CCC(C)OC(=O)C4[C@H]2C(=O)N(C(CO)C(C)C)[C@@H]3C1=O (stereo not given in full)	-0.236	0.209 (inactive)	-1.34 (inactive)	-1.58 (inactive)	-0.601 (inactive)	-0.282	-0.101	-1.36	-0.303	0.866
O=C1O[C@@H](c2ccccc2)[C@@H](c2ccccc2)N2[C@@H](c3ccc(O)cc3)[C@]3(C(=O)Nc4ccc(C#CCCO)cc43)[C@@H](C(=O)N3CCN(c4ncccn4)CC3)[C@H]12	0.409	-1.28 (inactive)	-0.622 (inactive)	-0.554 (inactive)	-0.572 (inactive)	-0.704	0.0214	0.591	0.967	2.21
O=C1N(Cc2ccccc2)c2ccccc2C[C@]12N=C(c1ccc(OCCCO)cc1)O[C@@H]2c1ccccc1	0.0361	-4.72 (inactive)	-0.126 (inactive)	1.75 (inactive)	-1.08 (inactive)	0.0469	-0.0221	-0.569	0.812	0.837
CCOC(=O)C1=CC[C@@H](c2ccccc2)N(S(=O)(=O)c2ccc(C)cc2)[C@H]1c1ccccc1	0.144	-3.01 (inactive)	1.29 (inactive)	-0.0228 (inactive)	1.31 (inactive)	1.46	0.115	0.345	0.626	-0.627
Cc1ccc(F)cc1S(=O)(=O)N[C@@H]1CCN(Cc2ccc(Br)cc2)C1	-0.144	-3.58 (inactive)	0.767 (inactive)	0.764 (inactive)	-1.64 (inactive)	0.165	-0.0986	0.476	0.495	1.29

Reference: PubChem BioAssay
